This is a sample that favours compounds with a hit; in the whole collection about 1.6% have one here.
KCNQ2 inh: KCNQ2 (rat) channel inhibition | O88943 | CHO-K1 KCNQ2, FluxOR thallium flux, 20 min; hits give low values | B-score at 10 µM | actives 1.1% (n = 310,000) | AID 2156;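 active = fluorescence ratio B-score at most minus 3 library SDs, with starting brightness B-score within 2 library SDs, cut at about -5.5 in these data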
Target sequence (O88943 whole entry, looked up): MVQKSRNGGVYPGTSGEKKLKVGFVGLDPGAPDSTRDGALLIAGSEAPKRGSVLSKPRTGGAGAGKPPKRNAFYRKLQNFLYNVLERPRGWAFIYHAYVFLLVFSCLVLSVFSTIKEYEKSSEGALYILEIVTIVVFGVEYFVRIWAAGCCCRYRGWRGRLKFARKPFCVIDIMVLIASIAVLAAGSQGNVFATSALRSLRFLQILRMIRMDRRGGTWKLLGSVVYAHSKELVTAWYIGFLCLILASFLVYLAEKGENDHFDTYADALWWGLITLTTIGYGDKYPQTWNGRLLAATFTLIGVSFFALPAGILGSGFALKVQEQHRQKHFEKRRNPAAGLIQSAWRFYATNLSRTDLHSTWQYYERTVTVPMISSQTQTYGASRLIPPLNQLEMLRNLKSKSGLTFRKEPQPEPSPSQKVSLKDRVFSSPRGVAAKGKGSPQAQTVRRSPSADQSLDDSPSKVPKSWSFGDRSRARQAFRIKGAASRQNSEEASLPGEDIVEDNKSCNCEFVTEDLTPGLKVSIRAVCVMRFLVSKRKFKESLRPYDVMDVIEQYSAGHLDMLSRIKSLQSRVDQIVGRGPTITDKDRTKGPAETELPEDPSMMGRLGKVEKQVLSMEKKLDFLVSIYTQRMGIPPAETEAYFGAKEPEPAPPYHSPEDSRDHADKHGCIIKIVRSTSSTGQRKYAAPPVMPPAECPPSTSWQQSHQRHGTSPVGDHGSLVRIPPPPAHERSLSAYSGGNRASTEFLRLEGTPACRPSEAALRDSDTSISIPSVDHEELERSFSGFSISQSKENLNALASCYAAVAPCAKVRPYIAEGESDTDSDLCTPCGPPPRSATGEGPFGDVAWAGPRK
KCNQ2 enhance: KCNQ2 (rat) channel potentiation; CHO-K1 KCNQ2, FluxOR thallium flux fluorescence; hits give high values; B-score at 10 µM; actives 0.54% (n = 310,000); AID 2239;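 active = fluorescence ratio B-score at least 3 SD of library B-scores, with initial fluorescence B-score within 3 of them, cut at about 5.3 in these data; same plate scores as AID 2156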;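 also: B-score of peak minus minimum over baseline fluorescence ratio after K+ and Tl+ stimulus; positive B-score means potentiation of KCNQ2 with more thallium influx and brighter signal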
* hit, by the source's call; i = inactive; · = no result shown.

SMILES | KCNQ2 inh | KCNQ2 enhance
Cn1nc([N+](=O)[O-])c(C(C#N)c2ccccn2)c(Cl)c1=O (stereo not given) | -5.79* | -5.79
COc1ccc(NC(=O)C2CCCN(S(=O)(=O)c3ccc(Cl)cc3)C2)cc1OC (stereo not given) | i | 0.55
COc1ccc(NS(=O)(=O)c2cc(NC(=O)c3ccc(C)s3)ccc2N2CCOCC2)cc1 | i | ·
COc1cccc(CNCc2ccccc2Br)c1OC | i | ·
Cc1ccc(CSCC(=O)Nc2ccc(N3CCOCC3)cc2N2CCOCC2)cc1 | i | 0.21
CS(=O)(=O)N1CCN(C(=O)Cc2ccc(Br)cc2)CC1 | i | 0.36
Brc1cccc(C=Nc2cccc3ncccc23)c1 | i | 0.34
C/C=C/c1ccc(OCC(O)CNCC(c2ccc(OC)cc2)N(C)C)c(OC)c1 (stereo not given) | i | ·
Cc1cccc(C(=O)N(c2ccccn2)C(C)c2ccco2)c1 (stereo not given) | i | ·
O=C(COc1cccc2cccnc12)N/N=C/c1ccc(O)cc1 | i | 0.71
O=C(c1ccc2c(c1)OCO2)N(Cc1ccco1)C1(C(=O)NC2CCCCC2)CCCCC1 | -7.31* | -7.31
Cc1ccc(C(c2nnnn2C2CCCC2)N2CCN(c3nc4ccccc4s3)CC2)cc1 (stereo not given) | -6.38* | -6.38
COc1ccc(C(=O)Nc2nc(CC(=O)NCCc3ccccc3)cs2)cc1 | i | ·
Cc1ccc(NC(=O)c2sc3nc(C)nc(N4CCN(c5ccccn5)CC4)c3c2C)c(C)c1 | i | ·
O=C(NC(=S)N1CCN(Cc2ccc3c(c2)OCO3)CC1)c1ccc(Cl)cc1 | i | 8.94*
O=C1C(Cl)=C(NCCN2CCCCC2)C(=O)c2ccccc21 | -5.79* | -5.79
C/C=C(\C)C(=O)NCCN1C2=NC[C@H](Cc3ccccc3)N2C[C@@H]1Cc1ccc(OC)cc1 | i | 0.09
Cc1ccccc1OCc1nnc(SCC(=O)O)n1-c1ccccc1 | i | 0.78
CSCCC(NS(=O)(=O)c1cccc(C(F)(F)F)c1)C(=O)Nc1ccccc1N1CCCC1 (stereo not given) | i | ·
O=Cc1[nH]c2ccccc2c1N(C(=O)CCl)c1ccc([N+](=O)[O-])cc1 | -11.6* | -11.6
CCOC(=O)N1CCN(C(=O)c2ccc3c(=O)n(CCC4=CCCCC4)c(=S)[nH]c3c2)CC1 | i | 0.45
CC1(C)C2CCC1(C)C(OC(=O)CC(=O)O)C2 (stereo not given) | -8.22* | -8.22
CC(=O)Oc1ccc([C@@H]2COc3c(ccc4c3C=CC(C)(C)O4)C2)c(OC(C)=O)c1 | i | ·
COc1cccc(/C=N/NC(=O)c2c(-c3ccccc3)noc2C)c1OC | -7.32* | -7.32
OC(CC#CCN1CCCC1)(c1ccccc1)c1ccccc1 | i | ·
SMILES | KCNQ2 inh | KCNQ2 enhance
N=c1n(Cc2ccccc2)c2ccccc2n1CC(O)COc1ccc(Cl)cc1Cl (stereo not given) | -5.98* | -5.98
COc1ccc(CCNC(=O)c2cc(C(=O)c3cc(C)ccc3O)cn(CCc3ccc(OC)cc3)c2=O)cc1 | -7.27* | -7.27
Cc1ccc(C)c(C(=O)CSc2nc(C)cc(=O)[nH]2)c1 | i | 0.04
CCOC(=O)c1ccc(N2CCCCC2)c(NS(=O)(=O)c2ccc(C)cc2)c1 | -7.31* | -7.31
CSc1ccc(CN(C)C(=O)C(Cc2ccccc2)NC(=O)c2ccccc2)cc1 (stereo not given) | -5.54* | -5.54
COc1cccc([C@@H]2Oc3ccc(OC)cc3C(=O)[C@H]2OC(=O)N[C@H](C)C2CCCCC2)c1 | -6.81* | -6.81
c1ccc(CN2CCN(c3ncnc4c3[nH]c3ccccc34)CC2)cc1 | -8.09* | -8.09
CC(=O)N1CCc2cc(S(=O)(=O)NCC(=O)NCc3ccc(F)cc3)ccc21 | i | ·
Cc1ccc(-c2cc3ncc(C#N)c(N)n3n2)cc1 | i | ·
COc1ccc(NC(C)=O)cc1S(=O)(=O)NC1CCSc2ccccc21 (stereo not given) | i | 1.34
Cc1ccc(S(=O)(=O)NNC(=O)Nc2ccc([N+](=O)[O-])cc2)c(C)c1 | i | 0.06
COc1ccc(CNC(=O)CCCC(=O)n2nc(C)c3ccccc32)cc1 | i | 0.18
O=C(C1CC1)N(CCN(Cc1ccccc1)C(=O)C1CC1)Cc1ccccc1 | -7.14* | -7.14
CCC(C)(C)NC(=O)c1ccc(S(=O)(=O)N2CCCCCC2)cc1 | i | 1.47
Cc1cc(NC(=O)CSCC(=O)OC(C)C(=O)N(C)Cc2ccccc2)no1 (stereo not given) | i | 1.34
C=CCn1c(=O)c(C(=O)NCc2ccc(Cl)cc2)c(O)c2ccccc21 | -5.98* | -5.98
Cc1ccc(NC(=O)C2C3/C=C\CCCCC32)cc1 (stereo not given) | i | 1.72
CCN1CCN(C(=O)c2ccc(N3CC4CC(C3)c3cccc(=O)n3C4)c([N+](=O)[O-])c2)CC1 (stereo not given) | i | ·
COC(=O)C1=C(C(=O)OC)[C@@H]2N(C)c3ccc(OC)cc3[C@@]23C[C@@H](C(=O)OC)N=C3N1 | i | 0.72
Cc1cc(C)n(/N=C/c2ccccc2O)c(=O)c1 | i | ·
CNC(=O)c1c(NC(=O)CCS(=O)(=O)c2ccc(F)cc2)sc(C)c1C | i | 2.45
O=C(NCc1ccco1)Nc1ccc2snnc2c1 | i | 6.13*
COc1ccccc1C1CCN(C(=O)c2ccc(C(C)(C)C)cc2)CC1 | -6.5* | -6.5
COc1ccccc1OCC(=O)N(Cc1nc(-c2ccccc2)no1)C(C)C | i | 0.76
CC(C)(O)c1ccccc1CC[C@@H](SCC1(CC(=O)O)CC1)c1cccc(/C=C/c2ccc3ccc(Cl)cc3n2)c1 | -6.41* | -6.41
SMILES | KCNQ2 inh | KCNQ2 enhance
CCC(=O)NC(=S)Nc1ccc(NC(=O)COc2ccc(Cl)c(C)c2)cc1 | i | 0.07
CCN(C(=O)Cn1nc(C)n2c(cc3cc(C)ccc32)c1=O)c1ccccc1 | i | ·
CNc1ccccc1C(C)(C)c1cc(-c2ccc(F)cc2)no1 | i | 0.13
CCC1(C)Cc2ccccc2-c2nc(-c3ccccc3)oc(=O)c21 (stereo not given) | -5.54* | -5.54
O=S(=O)(c1ccccc1)N(CC1CO1)c1cc(Cl)ccc1Cl (stereo not given) | i | 0.52
COc1ccc(NC(=O)CN(C)C(=O)Cn2c(=O)oc3ccccc32)cc1 | i | ·
COc1ccc(/C=C/C(=O)NC(=S)NCC2CCCO2)cc1 (stereo not given) | i | 0.3
O=C(c1cccc(Cl)c1)N1CCC(=O)N(C(COCc2cccc(Cl)c2)Cc2ccccc2)CC1 (stereo not given) | i | ·
COCCN(C(=O)COC(=O)c1cc2ccccc2cc1O)c1c(N)n(Cc2ccccc2)c(=O)[nH]c1=O | i | ·
Cc1ccccc1-c1nc2ccc(Cl)cc2c(=O)n1O | i | ·
O=C(CNC(=O)COc1ccccc1)NCc1cccnc1 | i | 1
CCOc1ccc(C(C)NC(=O)c2cccs2)cc1OCC (stereo not given) | i | 0.05
COc1ccc(/C=C2\Sc3ccc(C(=O)NCCN4CCCCCC4)cc3N(C)C2=O)cc1 | -6.43* | -6.43
Cc1cccc(OCC(=O)Nc2ccccc2N2CCN(C(=O)C(C)C)CC2)c1C | -5.85* | -5.85
Cc1ccc(C(=O)Nc2ccccc2-c2ccccc2)cc1S(=O)(=O)Nc1cccc(C)c1C | -7.88* | -7.88
CC(Oc1ccc(F)cc1)C(=O)Nc1cc(S(=O)(=O)N2CCOCC2)ccc1N1CCCC1 (stereo not given) | i | 0.16
O=C1C(Cl)=C(Nc2ccccc2)C(=O)c2ccccc21 | i | ·
CCC(CO)n1c(SCc2cc(=O)oc3cc(C)ccc23)nc2ccccc2c1=O (stereo not given) | -7.65* | -7.65
Cc1ccccc1NC(=O)Cc1nc(COC(=O)CNS(=O)(=O)c2cccc(Br)c2)cs1 | i | 0.56
CCCCn1c(N)c(N(CCC(C)C)C(=O)C2CCN(C(=O)c3ccccc3C)CC2)c(=O)[nH]c1=O | i | ·
CCOc1ccccc1NC(=O)C(OC(=O)c1ccc(CC)cc1)c1ccccc1 (stereo not given) | -6.43* | -6.43
COc1ccc(C2(c3ccc(O)cc3O)CC(c3ccccc3Cl)NC(=S)N2)cc1 (stereo not given) | i | 6.09*
CCC1(C)Cc2ccccc2-c2nc(NN)[nH]c(=O)c21 (stereo not given) | i | ·
O=C(CSc1nnnn1C1CCCC1)N1CCCc2ccccc21 | i | ·

High-throughput results (PubChem)
